From PubChem BioAssay
In the library only some 1.6% were active in any assay of this set; here they are far more common.
HTR5A ag ctr = HTR5A agonism, opioid heterodimer counter-screen; P47898; HTR5A agonist assay, luminescence, cell-based; activation, % at 9.3 µM; actives 0.61% (n = 340,000); AID 504692; in the data active means activation mostly above about 9.5%, no sharp cut-off; inactive means mostly below about 7.6%
MOR-DOR ag = OPRM1-OPRD1 heterodimerization agonism. cells, luminescence. activation, % at 9.3 µM. actives 0.3% (n = 340,000). AID 504326; in the data active means activation above about 18%
Target sequence (P35372 whole entry, looked up): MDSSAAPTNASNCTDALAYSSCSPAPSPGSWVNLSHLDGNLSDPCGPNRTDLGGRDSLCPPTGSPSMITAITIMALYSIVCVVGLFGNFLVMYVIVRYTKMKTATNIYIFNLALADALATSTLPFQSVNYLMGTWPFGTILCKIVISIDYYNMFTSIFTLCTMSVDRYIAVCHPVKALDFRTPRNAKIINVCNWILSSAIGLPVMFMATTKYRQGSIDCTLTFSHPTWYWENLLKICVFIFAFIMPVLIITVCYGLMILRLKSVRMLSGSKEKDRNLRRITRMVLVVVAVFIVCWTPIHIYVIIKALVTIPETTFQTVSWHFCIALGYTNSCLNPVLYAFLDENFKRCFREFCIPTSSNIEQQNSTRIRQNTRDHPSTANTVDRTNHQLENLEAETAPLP
Target sequence (P41143 whole entry, looked up): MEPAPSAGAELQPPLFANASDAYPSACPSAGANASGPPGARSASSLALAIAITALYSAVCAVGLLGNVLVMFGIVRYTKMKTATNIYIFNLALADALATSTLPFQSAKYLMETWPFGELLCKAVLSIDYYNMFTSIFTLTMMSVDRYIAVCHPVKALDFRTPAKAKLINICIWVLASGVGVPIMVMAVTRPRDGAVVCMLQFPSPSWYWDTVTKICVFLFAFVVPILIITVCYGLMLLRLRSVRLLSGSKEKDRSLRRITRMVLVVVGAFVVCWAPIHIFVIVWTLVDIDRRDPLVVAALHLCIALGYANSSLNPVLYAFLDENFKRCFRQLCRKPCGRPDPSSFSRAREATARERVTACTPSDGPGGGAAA
HTR5A inv ag = inverse agonist of human HTR5A in OPRM1-OPRD1 counter-screen; P47898; HTR5A cell line, luminescence, inverse agonism; inhibition, % at 9.3 µM; actives 0.083% (n = 340,000); AID 504634; in the data active means inhibition mostly above about 23%, no sharp cut-off; inactive means mostly below about 18%
HTR2A ag = mouse HTR2A agonism via beta-arrestin recruitment; CHO-K1 mHTR2A beta-arrestin complementation, luminescence; percent of 30 µM serotonin response; activation, % at 7.6 µM; actives 0.66% (n = 360,000); AID 624169;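 active means activation above a run cutoff, the mean activation of all tested compounds plus 3 SD, cut at about 14% in these data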
OPRM1-OPRD1 inv = inverse agonist of human OPRM1-OPRD1 heterodimerization. cell-based MOR-DOR heterodimer luminescence, inverse agonism. actives 0.21% (n = 340,000). inhibition, % at 9.3 µM. P35372+P41143. AID 504357; in the data active means inhibition above about 22%, passing the limit was not always enough
Each line names hits and unclear results; the compound was inactive in the other large screens.

Cc1cccc(Cl)c1NC(=S)NN	HTR5A ag ctr 13
O=C(NCCCN1CCOCC1)c1cc(-c2ccc(F)cc2)no1	none
CC(C)(C)c1cc(=O)[nH]c(SCc2ccccc2)n1	none
CCCCNc1cc(=O)n(C)c(=O)n1C	HTR2A ag 15
COc1ccc(NC(=O)CN2CCCCC2)c([N+](=O)[O-])c1	HTR2A ag 16
Cc1ccc(-c2cc(-c3ccccc3)nc(NN)n2)cc1	HTR5A inv ag 33, OPRM1-OPRD1 inv 43
COc1ccc(/C=N/n2cnnc2)cc1Oc1nc(Cl)ncc1F	HTR5A ag ctr 12
Clc1ccccc1CSc1cc2c(nn1)-c1ccccc1CC2	none
COc1cc2c(cc1OC)C(c1ccc(-c3ccc(Cl)c(Cl)c3)o1)=NCC2	HTR5A ag ctr 11
Cc1ccc(Nc2nc(N)nc(CCl)n2)cc1	none (no result: HTR5A ag ctr, MOR-DOR ag, HTR5A inv ag, OPRM1-OPRD1 inv)
COc1ccc(N2CC(O)(c3ccc(C)cc3)[N+]3=C2CCCC3)cc1 (stereo not drawn)	HTR5A ag ctr 13
C=C[C@H](CC(C)C)N(Cc1ccccc1)S(=O)(=O)N(Cc1ccccc1)[C@@H](C=C)CC(C)C	HTR5A inv ag 32, OPRM1-OPRD1 inv 42
COc1ccc(NC(=S)NCCc2c[nH]c3ccccc23)c(OC)c1	none
C=CCOn1c(=O)c(-c2ccc(C)cc2)[n+]([O-])c2ccccc21	none
C[C@]1(CO)CCC[C@@]2(C)C1CC[C@@H](CO)[C@@H]2CCc1ccoc1 (stereo partly drawn)	HTR5A ag ctr 9.8
COc1cc(/C=C2\SC(=S)N(Nc3ncc(C(F)(F)F)cc3Cl)C2=O)ccc1O	HTR5A inv ag 41
O=C(c1ccco1)N1CCN(C(=S)Nc2ccccc2Cl)CC1	HTR2A ag 15
Fc1ccccc1N=C1NN=C(c2ccccc2)CS1	HTR5A ag ctr 11
CC(=O)C[C@@H]1OC[C@H](Cc2ccccc2)N1S(=O)(=O)c1ccc(C)cc1	none (no result: HTR5A ag ctr, MOR-DOR ag, HTR5A inv ag, OPRM1-OPRD1 inv)
O=C(CN1CCN(CCC(=O)Nc2ccccc2F)CC1)Nc1ccc(Cl)cc1	HTR5A ag ctr 13
O=[N+]([O-])c1ccc(Cl)cc1NCCCN1CCOCC1	none
COC(=O)c1ccc(CSc2nnc(NC(=O)C3CC(=O)N(Cc4ccc(C)cc4)C3)s2)cc1 (stereo not drawn)	none
CC(C)NC(=S)N/N=C1\CCCc2ccccc21	HTR5A ag ctr 11
c1ccc(-c2nc(C3CCCCC3)c3ccccc3n2)cc1	HTR5A ag ctr 13
c1ccc2c(c1)NC1(CCCCC1)n1c-2nc2ccccc21	HTR5A ag ctr 14
Cn1c(CNC(=O)c2ccccc2F)nnc1SCC(=O)N1CCN(c2ccccc2)CC1	HTR5A ag ctr 12
CCCC(C)NC(=O)c1ccc(OCc2ccc(Cl)cc2)c(OC)c1 (stereo not drawn)	none
c1ccc(-c2cnn3nnnc3n2)cc1	HTR5A ag ctr 12
C[C@@]12CCC=C[C@H]1[C@H](c1ccc(/C=C/c3ccccc3)cc1F)N(Cc1ccccc1)C2=O	none
CCOC(=O)CNC(=O)CSc1nc(N(C)C)nc(N2CCOCC2)n1	HTR5A ag ctr 11
Cc1cccn2c(=O)c3cc(S(=O)(=O)c4ccccc4)c(=N)n(Cc4ccco4)c3nc12	HTR5A ag ctr 12
Cc1ccc(NC(=S)Nc2ccc(Br)cc2)cc1	HTR5A ag ctr 13
O=C(CCc1ccccc1)NC(NC(=S)Nc1ccc(Cl)cc1)C(Cl)(Cl)Cl (stereo not drawn)	HTR5A ag ctr 12
O=C(CCS(=O)(=O)c1ccccc1)N1CCOCC1	none
COc1cc(/C=N/N=C(N)N)ccc1OCc1ccc(Cl)cc1	HTR5A ag ctr 10
O=C(c1cccnc1)c1cccnc1	none
Cc1ccc(S(=O)(=O)N2CCN(C(=O)c3cc(S(=O)(=O)N4CCOCC4)ccc3Cl)CC2)c(C)c1	HTR5A ag ctr 13
COc1ccc(OC)c(N=Nc2c(O)c3ccccc3[nH]c2=O)c1	HTR5A ag ctr 14
O=[N+]([O-])c1cc([N+](=O)[O-])c(N2CCCCCC2)cc1NCCO	none
CCOCC(=O)Nc1ccc([N+](=O)[O-])cc1C	none
Nc1nc(Br)c2ccccc2c1-c1ccccc1	none
O=C(NCCCNC(=O)c1ccccn1)c1ccc(Br)cc1	none
COc1cccc(NC(=O)CN(C)C(=O)/C=C/c2ccc3ccccc3n2)c1	none
COc1cc(/C=C/C(=O)N2CCN(C(=O)/C=C/c3cc(OC)c(OC)c(OC)c3)CC2)cc(OC)c1OC	none
COc1ccc(CNC(=O)COC(=O)/C=C/c2ccc(Cl)cc2)cc1	none
